The list is not random: actives were taken first. Their share in the collection is about 5.9%.
HEK293 tox = qHTS of GLP-1 Receptor Inverse Agonists: Cytotox Screen | AID 624418, 2012 | Potency, µM (highest dose often 38.3 µM), inactives show at the highest dose activity change, negative = inhibition, actives largely listed as inhibitors | HEK293 cAMP-luciferase reporter cells, luminescence, 24 h | hit rate 0.13% among 410,000;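 also: loss of luciferase light is scored as toxicity; % is scaled to controls: 0 for no effect and ±100 for the full control effect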
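Cells in DMEM/10% Nu serum/1% pen-strep, 1536-well format. Pre-incubated 12 h, dosed with 23 nL compound, incubated a further 24 h. Luciferase detection, 12 min at room temp, luminescence.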
RORg inh = qHTS for inhibitors of ROR gamma transcriptional activity; Nuclear receptor ROR-gamma (Mus musculus), P51450; Drosophila S2 Gal4-RORgamma UAS-luciferase reporter, 20 h; Potency, µM (titrated, usually from 53.6 µM), without a hit: at the highest dose activity change, negative = inhibition, hits mostly inhibitors; hit rate 5.4% among 310,000; also: % is scaled to controls: 0 for no effect and ±100 for the full control effect; nearly all actives have a fitted effect of over 60% in size
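Luciferase reporter read in Schneider cells carrying Gal4-RORγ (mouse) and UAS-Photinus luciferase; cells given compound 1 h before 700 uM copper sulfate induction, then incubated 20 h at ambient temperature.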
GLP-1R inv ag = qHTS of GLP-1 Receptor Inverse Agonists (Inhibition Mode); Glucagon-like peptide 1 receptor (Homo sapiens), P43220; HEK293 GLP-1R CRE-luciferase, luminescence, 24 h; GLP-1R form is constitutively active; Potency, µM (titrated, usually from 38.3 µM), for the others: at the highest dose activity change, negative = inhibition, usual class: inhibitors; hit rate 1.6% among 410,000; also: % is scaled to controls: 0 for no effect and ±100 for the full control effect; nearly all actives have a fitted effect of over 55% in size
Target sequence (P43220 whole entry, looked up): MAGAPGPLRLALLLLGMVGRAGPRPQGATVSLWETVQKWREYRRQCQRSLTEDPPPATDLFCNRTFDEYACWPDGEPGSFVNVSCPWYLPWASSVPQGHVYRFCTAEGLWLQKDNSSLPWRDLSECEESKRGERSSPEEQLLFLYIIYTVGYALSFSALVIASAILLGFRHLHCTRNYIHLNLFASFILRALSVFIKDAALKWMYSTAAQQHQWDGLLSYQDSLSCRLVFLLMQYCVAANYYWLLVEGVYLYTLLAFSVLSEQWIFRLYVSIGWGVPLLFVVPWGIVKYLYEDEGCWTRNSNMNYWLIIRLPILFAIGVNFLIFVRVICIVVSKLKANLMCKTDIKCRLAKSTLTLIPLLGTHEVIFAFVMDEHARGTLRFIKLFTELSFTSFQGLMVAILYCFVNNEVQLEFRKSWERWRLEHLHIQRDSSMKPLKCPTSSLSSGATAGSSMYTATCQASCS
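Readout was luciferase luminescence, measured 12 min after detection reagent at room temperature. Beforehand, GLP-1R reporter HEK293 cells had sat 12 h, then received compounds for 24 hr at 37 deg C.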
GLP1R ag = qHTS of GLP-1 Receptor Agonists. Glucagon-like peptide 1 receptor (Homo sapiens), P43220. HEK293 GLP-1R CRE-luciferase, luminescence, 4-6 h; cells express a hypersensitive GLP-1R form. Potency, µM (doses to about 45.6 µM), for inactives: at the top dose activation, hits mostly activators. hit rate 0.007% among 380,000; also: % of control where 0% means no effect
Gal4-VP16 FLuc = VP16 counterscreen qHTS for inhibitors of ROR gamma transcriptional activity | Drosophila S2 Gal4-VP16 UAS-luciferase, luminescence, 20 h | Potency, µM (highest dose often 53.6 µM), inactives show at the highest dose activity, negative = inhibition, actives largely listed as inhibitors | hit rate 3.5% among 310,000;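 also: Gal4-VP16 expression switched on by copper sulfate through the metallothionein promoter; % is scaled to controls: 0 for no effect and ±100 for the full control effect; nearly all actives have a fitted effect of over 50% in size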
* = called active by the depositor; ? = inconclusive; / = not tested or not shown; [ ] = dose if it differs, or a comment. Calls follow the shape of the dose curve; as a rule, active = well fitted curve in the direction sought with a large enough effect; inconclusive = small, poorly fitted or top-dose-only effect, or another doubt; inactive = no such curve, though single readings can be large; an effect the other way counts as inactive or inconclusive. Potency is read from the fitted curve at half-maximal effect.

SMILES	HEK293 tox	RORg inh	GLP-1R inv ag	GLP1R ag	Gal4-VP16 FLuc
CCc1ccccc1OC[C@@H](O)CN[C@H]1CCCc2ccccc21	-21%	7.1µM*	?	-2%	14µM*
Cc1ccc(-c2cc(C(=O)NCc3cnn(C)c3C)c3ccccc3n2)cc1C	-13%	/	10%	/	/
CC(=O)Nc1ccc(-c2ccnc3c2CC(C(=O)NCc2cccc(Cl)c2)O3)cc1 (configuration not stated)	?	/	3.5µM*	?	/
CCCCCC(=O)Nc1nc2ccccc2[nH]1	-4%	6.3µM*	0%	-14%	?
C=CCn1c(SCc2ccc(C(=O)Nc3nccs3)cc2)nnc1-c1ccc(C)c(Cl)c1	?	?	4.5µM*	-6%	?
O=C1c2ccccc2C(=O)c2cc(S(=O)(=O)Nc3cccc4cccnc34)ccc21	/	0.89µM*	/	/	-93%
O=C(Nc1nnc(-c2cc(Cl)ccc2Cl)o1)C1=COCCO1	-19%	/	3%	-2%	/
COc1ccc(N2CCN(CCNC(=O)Nc3ccc(C)c(Cl)c3)CC2)cc1	1%	19%	2.8µM*	0%	4%
C/C(=N\NC(=S)NC1CCCCC1)c1ccc(Cl)c(Cl)c1	7%	1.4µM*	14%	-5%	2.8µM*
OCCCN=c1cc(-c2ccccc2)oc2ccc(Cl)cc12	?	-22%	?	-28%	-7%
CN(CC(=O)Nc1c(Cl)cccc1Cl)C(=O)c1cc(-c2cccs2)nn1-c1ccccc1	-24%	/	?	-5%	/
c1ccc(-c2nc3ccccn3c2NC2CCCC2)nc1	-26%	7%	?	20%	0%
COc1ccc(C2=Nn3c(nnc3-c3ccc(OC)cc3OC)SC2)c(OC)c1	/	31%	/	/	-8%
Cc1ccc(OCCN2CCN(c3ncnc4sc(C)c(C)c34)CC2)cc1	-30%	8.9µM*	?	10%	3.5µM*
COC(=O)C1=C(C)NC(C)=C(C(=O)OCCNCc2ccccc2)C1c1cccc([N+](=O)[O-])c1 (configuration not stated)	/	10%	/	/	-8%
Cc1[nH]n(-c2ccccc2)c(=O)c1/C=N/N(C)c1ccccc1	-10%	7.9µM*	-20%	-6%	?
CCOC(=O)CCN1C(=O)[C@H]2[C@H]3[C@H](O)[C@H](O)C/C(=N/NC(=O)OCc4ccccc4)[C@H]3CC[C@@H]2C1=O	/	16%[10 µM]	/	/	-11%[10 µM]
c1cc(Nc2cccc3nccnc23)c2nccnc2c1	?	0.28µM*	3%	20%	1.1µM*
CN1CCN(c2ccc(NC(=O)CSc3nnnn3-c3ccccc3Cl)cc2)CC1	-6%	-1%	5µM*	-1%	-2%
COc1cccc([C@@H]2Oc3ccc(Br)cc3C[C@H]2OC(=O)Nc2ccc(OC(F)F)cc2)c1	/	3%	/	/	-10%
Cc1ccccc1-n1c(=O)n(CCc2ccccc2)c(=O)c2[nH]cnc21	-6%	3%	11%	23%	-15%
Cc1ccc(NC(=O)c2nc(S(C)(=O)=O)ncc2N(Cc2ccco2)Cc2ccccc2F)c(C)c1	-3%	/	5%	/	/
C=CCn1c(-c2csc(-c3ccc(OC)c(OC)c3)n2)n[nH]c1=S	?	2µM*	-41%	?	?
COC(=O)CSc1nnc2n(-c3ccccc3)c(=O)c3c4c(sc3n12)COC(C(C)C)C4 (configuration not stated)	-4%	/	-1%	9%	/
Cc1ccc(-c2csc3ncnc(NCCN4CCOCC4)c23)cc1	65%	16%	?	4%	?
SMILES	HEK293 tox	RORg inh	GLP-1R inv ag	GLP1R ag	Gal4-VP16 FLuc
CCOc1ccc(NC(=S)NNC(=O)CC(C)O)cc1 (configuration not stated)	4%	-15%	-16%	-2%	1%
Cc1ccc(S(=O)(=O)N2CCOCC2)cc1C(=O)Nc1ccccc1C(=O)O	0%	/	8%	/	/
CCC(NC(=O)Nc1nnc(C(F)(F)F)s1)(C(F)(F)F)C(F)(F)F	-20%	?	?	-8%	3.5µM*
CC(C)C(=O)Nc1cccc(NC(=S)NC(=O)c2ccc([N+](=O)[O-])cc2)c1	9%	11µM*	38%	-3%	?
CC(C)CCNC(=O)C(=O)NC1CCCC1	-3%	-16%	9%	14%	1%
Cc1ccc2nc(-c3ccc(NC(=O)COC(=O)c4ccc(Br)o4)cc3)sc2c1	-1%	0.28µM*	?	-2%	4µM*
CC1CC2C3CCC4=CC(=O)C=CC4(C)[C@@]3(F)C(O)CC2(C)[C@@]1(O)C(=O)CCl (some centres not stated)	/	/	/	4%	/
Cc1cccc(NC(=S)N2CCCCC2)c1	-3%	?	6%	2%	18µM*
CC(=O)Nc1ccc(S(=O)(=O)Nc2ccc(Cc3ccncc3)cc2)cc1	9%	?	3%	9%	10µM*
Cc1ccccc1C(=O)Nc1ccc2oc(-c3ccc(Cl)c(Cl)c3)nc2c1	-13%	/	-5%	/	/
CCOC(=O)N1CCN(C(=O)c2ccc3c(c2)N(Cc2ccccc2)CCS3)CC1	-3%	16%	-6%	1%	-15%
Cc1ccc(-n2c(C)cc(C(=S)N3CCOCC3)c2C)cc1C	5%	14µM*	1%	4%	-28%
Cc1cccc(C)c1OCC(=O)NNC(=S)NC(=O)C1CC1	6%	18µM*	-27%	-6%	?
COc1cc(OC)c(OC)cc1/C=C/c1cc(C(=O)O)c2ccccc2n1	2%	-13%	13%	4%	2%
Cc1cc(Cl)ccc1NNC(=O)c1c(C)noc1C	?	-13%	1.4µM*	14%	0%
Cc1ccn2c(NC3CCCCC3)c(C(C)C)nc2c1	-22%	8%	-68%	-1%	-1%

Screens: PubChem BioAssay, National Center for Advancing Translational Sciences (NCATS)
